Results reported in the supplement of paper PMC11417369.
In all, about 25,000 sequences were measured (“ln(normalized median fluorescence intensity)”: median about 9.3, highest 2% from about 10 on). What follows is part of a selection rich in the highest values, with near analogues and random picks from the rest.

Test system: PF3D7_0420300 AP2 domain 1 (GST-tagged)
Assay: gcPBM binding intensity (ln(normalized median fluorescence intensity)); higher = stronger DNA binding
Method in brief: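 Binding intensity is defined as the maximum Masliner-normalised natural-log median intensity across replicate spots for either probe orientation. It was measured on an Agilent 4 × 180k array of primer-extended double-stranded 36-bp intergenic genomic probes and negative controls, to which GST-tagged P. falciparum DNA-binding domains made in E. coli were applied for 1 h in 1× PBS with 1% milk, 0.2 mg/ml BSA, 0.5% salmon testes DNA and 0.03% Triton X-100. Detection was by Alexa488 anti-GST antibody and scanning at 488 nm.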

Row | Sequence | gcPBM binding intensity (ln)
1 | ATGTACCTATTTCATACACACACACCCACAAACAAA [CACACA_site8232] | 10
2 | TACCTTTATTAATAAAGTACATTAATCTGTGTATAC [XGTACX_site8720] | 9.09
3 | AACTTGTATTTATACACACACACACTAGCTTTTTTT [CACACA_site5132] | 10.2
4 | CATATACATACACATACACACATACAGACATACACA [CACACA_site6919] | 9.83
5 | CATATATAAAAAAACACACACATATATATATATATA [CACACA_site1195] | 9.63
6 | TAGATACATAAACACACACACACATACATATATACA [CACACA_site9139] | 10.3
7 | ATATGTATAAAAATCCGTACATAAGTGTGCGTATAT [XGTACX_site4376] | 9.32
8 | CTATTTCATGGACACACACACACAAACAAACATATA [CACACA_site4696] | 10.2
9 | TAAAGGCAAACAAACACACACACATATATACCTATA [CACACA_site7078] | 9.91
10 | AAAAATAGACAAAAGAGTACAAGAAAAAAAGGGTTC [XGTACX_site7843] | 9.86
11 | AATTAAAAAAAATACACACACACATACACATATATA [CACACA_site3298] | 10.2
12 | TATAAATAAAGACACACACACATATAAATAAATATA [CACACA_site7155] | 10.1
13 | TATAAATAGAGGAAGCGTACATATATATATATATAT [XGTACX_site4993] | 9.34
14 | TACACAAGCAGACACACACACATATATATATATATA [CACACA_site1270] | 9.72
15 | CATAAATACAAATATACACACATATTTATATTTATA [CACACA_site7277] | 9.54
16 | ATTTATAAAACAGGCACACATATAATAAATTTTATA [CACACA_site2600] | 9.54
17 | CATACACCCGGACACACACACACACCCATATATAAT [CACACA_site4494] | 10.3
18 | CAACATTTGAGACACACACACATACAAACAAACAAA [CACACA_site7538] | 10
19 | CTTTTTAATGAATACACACACACACCGATATATATA [CACACA_site5296] | 10.1
20 | ATTTATATATATCATACACACTAATATGTATATTAT [CACACA_site5816] | 9.42
21 | CATACACATAGACACACACACATATATACCTATATA [CACACA_site6644] | 10.1
22 | AAAAAAAAAAAACACACACACACATACCCATACATA [CACACA_site5575] | 10.1
23 | AAAAAAAACAGACACACACACACATATACATACATA [CACACA_site2665] | 10.2

Row | Sequence | gcPBM binding intensity (ln)
24 | TATTTTTCCATATGCACACACACCGTATATATAATA [CACACA_site1127] | 10
25 | CTTATATATACATATACACACACACCCATATATATA [CACACA_site8705] | 10.1
26 | CAGATAGACTTATATGCATGCATTCACATACCAACA [TGCATGCA_site163] | 9.27
27 | GTTAAAAAAAGGAGAGATCTCACACAAATATATATA [GTGCAC_negctrl_site117] | 9.22
28 | AAAAAAAAAAAGTACACACATACATATAAATATATA [CACACA_site1809] | 9.46
29 | TATAAAATTTTTAAAAGTACATATTTTACATAATAC [XGTACX_site2193] | 9.1
30 | GACCCCATATACATATGTACATACATAATATATATA [XGTACX_site1817] | 9.57
31 | TTAACAAATAAACACACACACACACCCAAAAAAAAA [CACACA_site8068] | 10.1
32 | ATAAAATTTTATATGGGTACATAATATAATATATAT [XGTACX_site8160] | 9.21
33 | TATATATATATGTGTAGTACAACAAATATGAAAAAT [XGTACX_site4059] | 9.54
34 | AAAAAAAACATACATACACACACATAAATATATATA [CACACA_site8864] | 10.3
35 | ATTATGAAATATCGTGCACACACGAATAATATAAGA [CACACA_site1294] | 9.42
36 | ATCTTATATTATCACACACACACGCACAAAACAGAA [CACACA_site1463] | 10.1
37 | CATAATACAGATAACACACACAATTATACATAAAAT [CACACA_site5742] | 10
38 | TCATAGTAGAAACACACACACACACCCATATATATA [CACACA_site1737] | 10.2
39 | TATTGTAGAGGCAAAAGTACACATTTAATAATTTCC [XGTACX_site1151] | 9.23
40 | TCATTCATATGTTACACACACACACCCACATAAAAA [CACACA_site3245] | 10.1
41 | ATATAATATATATATAAACACACAAAAAAAATTATA [CACACA_site8434] | 9.63
42 | TAATAACTACAAAAAAAAAAGAAAAATAGAAAAAGG [CACACA_negctrl_site1102] | 9.55
43 | ATTTATTTATATAATACACACAAATATCTTAATGAA [CACACA_site6064] | 9.39
44 | TATTTTCTCTTAAAAAGTACTCATATATACATTTAT [XGTACX_site7748] | 9.07
45 | AGAGATATAAGAAAAGCACACACACCCAAAAAAAAA [CACACA_site8917] | 9.92
46 | TATAGATACATATACACACACACACCGACATATATA [CACACA_site9138] | 10.3

Row | Sequence | gcPBM binding intensity (ln)
47 | ACAGAAAAAAAACACACACACATAATATACATACAT [CACACA_site1932] | 10.2
48 | TTTACTTTCCCAAGTTGTACTGCTTCTAAGCTTTTT [XGTACX_site2708] | 9.21
49 | ACAAATGGAACTCCTACAAAAAATTTCCATAATATT [XGTACX_negctrl_site132] | 9.16
50 | CACGCATACAGACACACACACACACCCATATATATA [CACACA_site636] | 10.2
51 | AAAAAAAAAAAAAACACACACACAAATACAAATGGT [CACACA_site1721] | 10.2
52 | TAATTTTTTTAAAAGCGTACATTTAAAAAAAAATAT [XGTACX_site2736] | 8.76
53 | AAATAATATAAATACACACACACATATATAAATACA [CACACA_site4465] | 10.2
54 | CATATAAATAGACACACACACACATATAAATAAATA [CACACA_site7156] | 10.3
55 | TTTTATGTAATTATTTGTACATATGCCTCTTAAACT [XGTACX_site748] | 9.19
56 | TTTTTGCAAAAAGAAATAATTTTATTTTAGTTCGGA [CACACA_negctrl_site1718] | 8.78
57 | AAAATATATACACAAACATGCATATAATAAATAAAT [TGCATGCA_site711] | 9.48
58 | ACAAAATGTAAATAAACACACATATATATATATATA [CACACA_site1281] | 9.3
59 | TATTTTATTTTTTTATGTACACAAAAAAAAAAAAAA [XGTACX_site945] | 8.63
60 | AAAAGCAAGTTCCAGGGTACATATATATGAAAAAAC [XGTACX_site2408] | 9.58
61 | ATTCTAATTAGTAAAGTGCAGATAAAATGATGCCCT [GTGCAC_site9578] | 9.08
62 | ATTAAATAAAAAAACACACACATATATACATATATA [CACACA_site3445] | 9.89
63 | ATATATTTTTTCTTAACACACATATATAAAATAAAA [CACACA_site3500] | 9.24
64 | TATAATAATCCACAAGCACACACACCCACATATATA [CACACA_site8343] | 9.93
65 | AATCACCAAATATGTACACACCTTAACATGTTTATA [CACACA_site5180] | 9.64
66 | AATATATATATACATACATGCATACATATATATATA [TGCATGCA_site784] | 9.24
67 | AAACATAAGAGACACACACACATATATAAATAAATA [CACACA_site7674] | 10.2
68 | GGCAAATTTATTATACCCACATACATACATACATAC [XGTACX_negctrl_site186] | 9.24
69 | GATAATACATAAATTTATAAGTGGAAGAATAAATAA [CACACA_negctrl_site698] | 9.32

Row | Sequence | gcPBM binding intensity (ln)
70 | CAATATAAAAAACACACGCACACAAAAAAAAAAAAA [CACACA_site3521] | 9.79
71 | AAATTTGGCAAACACACACACACACCCACACCCACA [CACACA_site8095] | 10.2
72 | TACATATTTATATACACACACACACGGATATTTATA [CACACA_site7239] | 10.3
73 | ACTTGACACGGACACACACACATATATAAAAAAAAA [CACACA_site4576] | 9.87
74 | TACGCTCCCAGACACACACACACACCGATATAATAT [CACACA_site8098] | 10.3
75 | TAATATGAAATGTGTACACACGCACCCACAAAAAAA [CACACA_site8949] | 9.74
76 | CACAAACAAAAACACACACACACACCCACAAAAATG [CACACA_site2429] | 10.1
77 | AGTATAAATAAATCATAAACATATATATATATATAT [GTGCAC_negctrl_site356] | 9.2
78 | CAGTAGTATATACTATGTACATATTTATATTATATT [XGTACX_site4964] | 9.22
79 | ACTGTGGGAATAACCACACACACACCCACATATATA [CACACA_site3542] | 10
80 | TAATAAAAATAAAATTGTACTAATAACATTTCATTA [XGTACX_site3703] | 8.94
81 | AGAAATTATAAATACCTACACACTTATCAAAATAAA [CACACA_site2264] | 9.55
82 | ATTAATTATATATATACACACACATACACCCAAATA [CACACA_site9126] | 10
83 | CATATAAGACAAAAGGTGCAATTTTAATGCTTTTAT [GTGCAC_site9432] | 9.31
84 | TTGATTTATATTTAATGTACATTTTTACAGAAAATT [XGTACX_site2747] | 8.93
85 | TAAGGATAAATAAAATGAAATGAAATAAATAAATGA [XGTACX_negctrl_site539] | 9.24
86 | ATAAATAAGATACGTACACACATATACAAAATATAC [CACACA_site3661] | 9.95
87 | TATAAGAATAAAAAGGGTACATAAAATAATAATATA [XGTACX_site2355] | 9.55
88 | GTAATAAGAATTATAGTGCAATGTAATACATTTATA | 9.23
89 | TACACAAACAGACACACACACACACGCGCACAAAAA [CACACA_site7192] | 10.2
90 | TACAAACAGACATATACACACAAAAAAAAAATAAAA [CACACA_site2562] | 9.91
